# Measured values reported in publication PMC5540273 (PLoS ONE, 2017).
# Test system: SGK2
# Conditions: concentration: 1 μM, replicates: in singlicate; n = 1
# 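Further: KINOMEscan kinase panel screen.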
row,SMILES,%Inh [%]
1,Cl.Cl.Cl.Fc1ccc(-c2ncn(C3CCNCC3)c2-c2ccnc(Nc3ccccc3)n2)cc1 [SB-238039],2
2,Cc1cccc(-c2nc(-c3ccc(S(C)(=O)=O)cc3)sc2-c2ccncc2)c1,0
3,CN1c2ccc(CNc3ccc(F)cc3)cc2-c2c(cnn2C)S1(=O)=O,100
4,O=C1Cc2cc(Nc3nc(NCc4cccc(S(=O)(=O)C(F)(F)F)c4)ncc3C(F)(F)F)ccc2N1,2
5,COc1cc2c(cc1OC[C@@H](O)CO)ncc1c3ccc(C#N)cc3[nH]c21,0
6,COc1ccc(S(=O)(=O)NC2CCN(c3cc(C)nc(Nc4cccc(C#N)c4)n3)CC2)cc1.O=C(O)C(F)(F)F [GSK1653539],0
7,[2H]C([2H])(c1cccc(C(F)(F)F)c1C)n1ccn2c(=O)nc(N3CCOCC3)cc12 [GSK2336394],1
8,Cc1cccc(-c2nc(Nc3ccc4ncsc4c3)c3ccccc3n2)n1 [GW867588],0
9,COc1cc2ncn(-c3cc(OCc4sccc4Cl)c(C(N)=O)s3)c2cc1OC [GSK448459],0
10,CCc1ccnc(/C=C/c2n[nH]c3cc(Sc4ccccc4C(=O)NC)ccc23)c1,0
11,C[C@@H](Oc1cc(-n2cnc3ccc(NC(=O)NC(C)(C)C)cc32)sc1C(N)=O)c1ccccc1Cl [GSK346294],10
12,COc1cc2c(cc1OCCN1CCN(C)CC1)ncc1c3ccc(C#N)cc3[nH]c21,43
13,COCCNC(=O)c1ccc(-c2cc(C(=O)NC3CC3)cc(F)c2C)cc1 [GW868318],20
14,COc1cc(Nc2nccc(N3CCC(NC(=O)c4cccc(NC(C)=O)c4)C3)n2)cc(OC)c1OC (centres unmarked) [GSK1379754],0
15,CN1c2ccc(NCc3ccc(F)cc3)cc2-c2c(cnn2C)S1(=O)=O,18
16,Cc1nnc(-c2ccc3ncc(-c4ccc(S(C)=O)cc4)n3c2)o1 (centres unmarked),13
17,O=C(NCCCN1CCOCC1)c1cccc(Nc2nccc(Nc3ccc(Oc4ccccc4)cc3)n2)c1 [GW663929],12
18,Cc1cccc(Cn2ccn3c(=O)cc(N4CCOCC4)nc23)c1 [GSK2297542],1

row,SMILES,%Inh [%]
1,Nc1nc(-c2ccc3c(N)n[nH]c3c2)cc(N2CCCC2)n1 [GSK2227430],0
2,Fc1ccc(-c2ncn(CCCN3CCOCC3)c2-c2cccnc2)cc1 [SB-211743],0
3,O=C(NOCC1CC1)c1ccc(F)c(F)c1Nc1ccc(I)cc1Cl,0
4,NS(=O)(=O)c1cccc(-c2ccc3ncc(N4CCOCC4)nc3c2)c1 [GSK1535721],0
5,Cn1ccc2ncnc(Oc3ccc(NC(=O)Nc4ccncc4)c(Cl)c3)c21,2
6,NS(=O)(=O)c1cccc(-c2ccc3nccc(-c4cccc(S(N)(=O)=O)c4)c3c2)c1 [GW867253],0
7,CCc1nc(-c2cccc(C)c2)c(-c2ccnc(NCc3ccccc3)c2)s1,4
8,O=C(Nc1cccc(-c2nn3ncccc3c2-c2ccnc(Nc3cccc(C(F)(F)F)c3)n2)c1)c1c(F)cccc1F [GSK299495],2
9,O=c1cc(N2CCOCC2)nc2n(Cc3cccc(F)c3)ccn12 [GSK2297430],0
10,O=C1NC(=O)C(N2CCc3ccccc32)=C1c1cccc(Cl)c1 [SB-408010],0
11,Cl.Oc1cccc(Nc2ccnc3cc(-c4ccncc4)ccc23)c1 [GW494601],0
12,COc1ccc(COc2cc(-n3cnc4ccccc43)sc2C(N)=O)cc1 [GSK1024304],10
13,COc1ccc(Nc2ncc(C#N)c(Nc3ccccc3C(N)=O)n2)cc1N1CCN(C)CC1.Cl [GSK1558669],58
14,Cc1cn2c(=O)cc(N3CCOCC3)nc2n1Cc1cccc(Cl)c1Cl [GSK2334006],0
15,N#Cc1c(N2CCOCC2)sc(-c2ccn[nH]2)c1-c1ccc(Cl)cc1,23
16,N#Cc1ccc(-c2cc(-c3c[nH]nc3-c3ccccn3)ccn2)cc1 [GW693028],0
17,Cc1nnc(-c2ccc3occ(-c4ccc(C(C)O)cc4)c3c2)o1 (centres unmarked),0
18,Cc1c(Cn2c(C)nn3c(=O)cc(N4CCOC(C)C4)nc23)cccc1C(F)(F)F (centres unmarked) [GSK2344444],0

# Test system: SGK3
# Conditions: concentration: 1 μM, replicates: in singlicate; n = 1
row,SMILES,%Inh [%]
1,Cc1cccc(-c2nc(-c3ccc(S(C)(=O)=O)cc3)sc2-c2ccncc2)c1,12
2,CN1c2ccc(CNc3ccc(F)cc3)cc2-c2c(cnn2C)S1(=O)=O,0
3,O=C1Cc2cc(Nc3nc(NCc4cccc(S(=O)(=O)C(F)(F)F)c4)ncc3C(F)(F)F)ccc2N1,33
4,COc1cc2c(cc1OC[C@@H](O)CO)ncc1c3ccc(C#N)cc3[nH]c21,38
5,COc1ccc(S(=O)(=O)NC2CCN(c3cc(C)nc(Nc4cccc(C#N)c4)n3)CC2)cc1.O=C(O)C(F)(F)F [GSK1653539],4
6,[2H]C([2H])(c1cccc(C(F)(F)F)c1C)n1ccn2c(=O)nc(N3CCOCC3)cc12 [GSK2336394],0
7,Cc1cccc(-c2nc(Nc3ccc4ncsc4c3)c3ccccc3n2)n1 [GW867588],0
8,COc1cc2ncn(-c3cc(OCc4sccc4Cl)c(C(N)=O)s3)c2cc1OC [GSK448459],0
9,CCc1ccnc(/C=C/c2n[nH]c3cc(Sc4ccccc4C(=O)NC)ccc23)c1,24
10,C[C@@H](Oc1cc(-n2cnc3ccc(NC(=O)NC(C)(C)C)cc32)sc1C(N)=O)c1ccccc1Cl [GSK346294],19
11,COc1cc2c(cc1OCCN1CCN(C)CC1)ncc1c3ccc(C#N)cc3[nH]c21,19
12,COCCNC(=O)c1ccc(-c2cc(C(=O)NC3CC3)cc(F)c2C)cc1 [GW868318],21
13,COc1cc(Nc2nccc(N3CCC(NC(=O)c4cccc(NC(C)=O)c4)C3)n2)cc(OC)c1OC (centres unmarked) [GSK1379754],0
14,CN1c2ccc(NCc3ccc(F)cc3)cc2-c2c(cnn2C)S1(=O)=O,4
15,Cc1nnc(-c2ccc3ncc(-c4ccc(S(C)=O)cc4)n3c2)o1 (centres unmarked),0
16,O=C(NCCCN1CCOCC1)c1cccc(Nc2nccc(Nc3ccc(Oc4ccccc4)cc3)n2)c1 [GW663929],19
17,Cc1cccc(Cn2ccn3c(=O)cc(N4CCOCC4)nc23)c1 [GSK2297542],0
18,Nc1nc(-c2ccc3c(N)n[nH]c3c2)cc(N2CCCC2)n1 [GSK2227430],8

row,SMILES,%Inh [%]
1,Fc1ccc(-c2ncn(CCCN3CCOCC3)c2-c2cccnc2)cc1 [SB-211743],0
2,O=C(NOCC1CC1)c1ccc(F)c(F)c1Nc1ccc(I)cc1Cl,0
3,NS(=O)(=O)c1cccc(-c2ccc3ncc(N4CCOCC4)nc3c2)c1 [GSK1535721],9
4,Cn1ccc2ncnc(Oc3ccc(NC(=O)Nc4ccncc4)c(Cl)c3)c21,0
5,NS(=O)(=O)c1cccc(-c2ccc3nccc(-c4cccc(S(N)(=O)=O)c4)c3c2)c1 [GW867253],0
6,CCc1nc(-c2cccc(C)c2)c(-c2ccnc(NCc3ccccc3)c2)s1,0
7,O=C(Nc1cccc(-c2nn3ncccc3c2-c2ccnc(Nc3cccc(C(F)(F)F)c3)n2)c1)c1c(F)cccc1F [GSK299495],0
8,O=c1cc(N2CCOCC2)nc2n(Cc3cccc(F)c3)ccn12 [GSK2297430],0
9,O=C1NC(=O)C(N2CCc3ccccc32)=C1c1cccc(Cl)c1 [SB-408010],0
10,Cl.Oc1cccc(Nc2ccnc3cc(-c4ccncc4)ccc23)c1 [GW494601],3
11,COc1ccc(COc2cc(-n3cnc4ccccc43)sc2C(N)=O)cc1 [GSK1024304],1
12,COc1ccc(Nc2ncc(C#N)c(Nc3ccccc3C(N)=O)n2)cc1N1CCN(C)CC1.Cl [GSK1558669],95.3
13,Cc1cn2c(=O)cc(N3CCOCC3)nc2n1Cc1cccc(Cl)c1Cl [GSK2334006],0
14,N#Cc1c(N2CCOCC2)sc(-c2ccn[nH]2)c1-c1ccc(Cl)cc1,8
15,N#Cc1ccc(-c2cc(-c3c[nH]nc3-c3ccccn3)ccn2)cc1 [GW693028],0
16,Cc1nnc(-c2ccc3occ(-c4ccc(C(C)O)cc4)c3c2)o1 (centres unmarked),0
17,Cc1c(Cn2c(C)nn3c(=O)cc(N4CCOC(C)C4)nc23)cccc1C(F)(F)F (centres unmarked) [GSK2344444],0
